# Rows were chosen to be rich in hits. Some 11% of all compounds tested hit in one or more screens of this group.
# G9a block: qHTS Assay for Inhibitors of Histone Lysine Methyltransferase G9a; G9a H3K9 monomethylation, AlphaScreen, 2 h; Potency, µM (doses to about 102 µM), for inactives: at the top dose activity, negative = inhibition, actives largely listed as inhibitors; 8.8% of 350,000 active; AID 504332, 2011; also: potency is read from the fitted curve at half-maximal effect; % is scaled to controls: 0 for no effect and ±100 for the full control effect; nearly all actives have a fitted effect of over 75% in size
# Target sequence (Q96KQ7 913-1193 limits assumed): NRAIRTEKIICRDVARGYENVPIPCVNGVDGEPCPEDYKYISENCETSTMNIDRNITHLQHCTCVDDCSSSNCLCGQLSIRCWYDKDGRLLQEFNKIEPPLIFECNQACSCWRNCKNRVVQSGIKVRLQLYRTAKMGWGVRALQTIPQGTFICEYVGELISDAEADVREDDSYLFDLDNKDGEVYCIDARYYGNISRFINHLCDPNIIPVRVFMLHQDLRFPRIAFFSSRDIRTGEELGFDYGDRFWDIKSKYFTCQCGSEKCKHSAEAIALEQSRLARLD
#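 Signal arises when biotinylated H3K9 peptide, once monomethylated, bridges streptavidin donor and antibody-captured acceptor beads. Enzyme at 20 nM was preincubated 15 min with test compounds; peptide 500 nM and SAM 20 uM then reacted for 2 h.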
# BAZ2B inh: qHTS Assay for Inhibitors of BAZ2B; Bromodomain adjacent to zinc finger domain protein 2B (Homo sapiens), Q9UIF8; 4.4% of 360,000 active; Potency, µM (titrated, usually from 114 µM), inactives show at the top dose activity change, negative = inhibition, usual class: inhibitors; AlphaScreen BAZ2B-H3K14Ac peptide displacement; also: potency is read from the fitted curve at half-maximal effect; % is scaled to controls: 0 for no effect and ±100 for the full control effect; nearly all actives have a fitted effect of over 60% in size
#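 Complex of BAZ2B and biotin-H3K14Ac (50 nM apiece) forms over 30 min at RT, then faces library compounds up to 110 uM for another 30 min; AlphaScreen beads added, 20 min dark incubation, luminescence read.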
# HP1b chromo inh: HTS for Inhibitors of HP1-beta Chromodomain Interactions with Methylated Histone Tails | AID 540317, 2011 | Potency, µM (top dose mostly 114 µM), for the others: at the highest dose activity change, negative = inhibition, most hits filed as inhibitors | Chromobox protein homolog 1 (Homo sapiens), P83916 | 0.56% of 390,000 active | AlphaScreen HP1-beta / biotin-H3K9me3 peptide binding; also: potency is read from the fitted curve at half-maximal effect; nearly all actives have a fitted effect of over 70% in size
# Target sequence (P83916 whole entry, looked up): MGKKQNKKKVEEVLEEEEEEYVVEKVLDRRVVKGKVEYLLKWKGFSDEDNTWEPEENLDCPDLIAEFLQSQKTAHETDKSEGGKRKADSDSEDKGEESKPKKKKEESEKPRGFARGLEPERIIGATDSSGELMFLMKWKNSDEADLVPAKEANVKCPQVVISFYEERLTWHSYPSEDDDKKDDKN
#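 HP1-beta protein (50 nM final) preincubated 30 min at room temperature with biotinylated H3(1-18)K9me3 peptide (50 nM) in PBS pH 7.4, 0.01% Tween-20, then compound added for 30 min. AlphaScreen streptavidin donor/nickel chelate acceptor beads (10 ug/mL final), 30 min dark, luminescence read.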
# PI5P4Ka inh: qHTS for Inhibitors of phosphatidylinositol 5-phosphate 4-kinase (PI5P4K); Phosphatidylinositol 5-phosphate 4-kinase type-2 alpha (Homo sapiens), P48426; 1.2% of 330,000 active; max response, %; PI5P4Kalpha enzyme, ADP-Glo luminescence, 60 min; active compounds read low; active = max response of -50% or lower; inconclusive = between -30% and -50%; inactive = -30% or higher; also: value at the top dose of about 77 µM; % is scaled to controls: 0 for no effect and ±100 for the full control effect
#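 PI5P4Kalpha ADP-Glo assay; 5 microM ATP final; 60 min RT reaction; HEPES pH 7.4/EGTA/CHAPS, 5% DMSO; controls lacking substrate or enzyme; luminescent end-point.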
# JMJD2A Tudor inh: qHTS Assay for Inhibitors of JMJD2A-Tudor Domain | 4.4% of 390,000 active | Potency, µM (titrated, usually from 114 µM), inactives show at the highest dose activity change, negative = inhibition, hits mostly inhibitors | AID 504339, 2011 | AlphaScreen JMJD2A-Tudor / H3K4me3 peptide binding | Lysine-specific demethylase 4A (Homo sapiens), O75164; also: potency is read from the fitted curve at half-maximal effect; % is scaled to controls: 0 for no effect and ±100 for the full control effect; nearly all actives have a fitted effect of over 50% in size
# L3MBTL1 inh: qHTS Assay for the Inhibitors of L3MBTL1; Potency, µM (top dose mostly 57.1 µM), inactives show top-dose activity, negative = inhibition, actives largely listed as inhibitors; AlphaScreen L3MBTL1–H3K9me1 peptide binding; Lethal(3)malignant brain tumor-like protein 1 (Homo sapiens), Q9Y468; AID 485360, 2010; 0.66% of 230,000 active; also: potency is read from the fitted curve at half-maximal effect; % is scaled to controls: 0 for no effect and ±100 for the full control effect; nearly all actives have a fitted effect of over 60% in size
#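 Displacement of a biotinylated histone H3(1-15) peptide monomethylated at Lys9 (75 nM) from L3MBTL1 (50 nM) was measured by AlphaScreen after a 30 min room-temperature compound incubation; cefsulodin titration served as intraplate control.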
# Numbers without * were called inactive; ? = inconclusive; nt = no result given; [ ] = remark or other dose. Unless noted, calls follow the shape of the dose curve; as a rule, active = well fitted inhibition curve with a large enough effect; inconclusive = small, poorly fitted or top-dose-only effect; inactive = no such curve, though single readings can be large or run the other way.
SMILES,G9a block,BAZ2B inh,HP1b chromo inh,PI5P4Ka inh,JMJD2A Tudor inh,L3MBTL1 inh
CCNC1CCS(=O)(=O)C1 (stereo unspecified),0%,1%,29%,0,-8%,7%
COc1ccc(O)c(/C=N/N2CCCCC2)c1,50µM*,50µM*,4%,0,50µM*,nt
COc1cc(C(=S)N2CCCCC2)ccc1O,50µM*,-2%,16%,nt,0%,nt
Cc1nc(NS(=O)(=O)c2cccs2)c2c3c(sc2n1)CCC3,79µM*,?,56%,-2,-5%[57.1 µM],5%
CCCc1nn2c(=O)cc(COC(=O)c3ccco3)nc2s1,15%[59 µM],-6%,2%,nt,-17%,nt
COc1ccc(NC(=O)CN(C)C(=O)c2ccc(=O)[nH]c2)cc1,-3%,-15%,22%,1,4%,nt
CCOC(=O)c1cccc(NC(=O)[C@H](CSCc2ccccc2)N2Cc3ccccc3C2=O)c1,-35%[59 µM],-21%,26%,nt,-25%,nt
CCCCn1c(NC(=O)c2ccccc2)nc2ccccc21,70%[59 µM],45%,53%,nt,0%,2%
Cc1cc(-c2nsc(=O)o2)c(S(C)(=O)=O)s1,2µM*,0%,?,?,?,-6%
CCCN(Cc1cc2cc(C)ccc2[nH]c1=O)C(=O)c1cccc(Cl)c1,-29%[59 µM],-2%,52%,nt,1%,nt
CCOc1ccc(-n2cc(C(=O)NC(C)C)c3cc(OC)c(OC)cc3c2=O)cc1,-40%,0%,-12%,-10,20µM*,-1%
C=C(CN(C)C)C(=O)c1ccc(C)cc1C,nt,nt,32µM*,7,79µM*,nt
COc1ccccc1OCC(=O)Nc1ccccn1,20µM*,4%,31%,nt,-7%,-11%
COc1ccc(C2=NNC(c3cc(Cl)cc4c3OCOC4)C2)c(O)c1 (stereo unspecified),50µM*,-1%,nt,nt,nt,-8%
CCC(=O)N1c2ccc(S(=O)(=O)CCC(=O)N3CCN(c4ccc(F)cc4)CC3)cc2CC1C (stereo unspecified),?,nt,23%,nt,-20%,nt
COC1=C(OC)C(=O)C(CCCCCCCCCCO)=C(C)C1=O,?,50µM*,nt,nt,nt,nt
COc1cc2ncnc(NCc3ccc(C)o3)c2cc1OC,?,-31%,9%,0,-34%,-10%
CC1CCc2c(sc3ncnc(SCC(=O)Nc4ccc(C(=O)O)cc4)c23)C1 (stereo unspecified),9%,-22%,15%,-67*,-2%,nt
CN(C)S(=O)(=O)c1cc(NC(=O)CN2CCc3ccccc32)ccc1Cl,16µM*,-15%,1%,-5,-17%,nt
CCCN1CCN(CC(=O)Nc2nnc(CC)s2)CC1,nt,-2%,27%,8,7.1µM*,1%
O=C(c1ccc(S(=O)(=O)N2CCCC2)cc1)N1CCN(c2cccc(Cl)c2)CC1,-14%,1%,22%,-2,-12%,nt
COc1ccccc1-c1nc(C#N)c(N2CCc3ccccc3C2)o1,?,10µM*,?,nt,?,nt

# Bioassay records: PubChem BioAssay, National Center for Advancing Translational Sciences (NCATS)
